Screens (PubChem)
Vaccinia Venus: qHTS for Stage-Specific Inhibitors of Vaccinia Orthopoxvirus: Venus Reporter Primary qHTS; Vaccinia virus Venus reporter expression, fluorescence; Potency, µM (titrated, usually from 36.5 µM), usual class: inhibitors; 0.46% of 330,000 active; calls by dose curve; tested in A549 cells; also: nearly all actives have a fitted effect of over 30% in size
HCMV antiviral: qHTS Assay for inhibitors of the human cytomegalovirus (HCMV); HFF cells, HCMV-luciferase reporter, 72 h; stronger effect = lower value; activity change, negative = inhibition, % at 57.5 µM; 4.5% of 410,000 active; AID 1259415, 2018; in the data active = activity change below about -60%; inconclusive = no clear call, values can overlap the other calls; inactive = above about -39%
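After 16 h attachment at 37C, HFF cells received test compound and HCMV-luciferase (1 PFU/cell); reporter luminescence read 72 h later, data normalized against buffer-only and known inhibitor Salinomycin.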
HCV inhibitor: qHTS Assay for Inhibitors of Hepatitis C Virus (HCV); Huh7.5.1 HCVcc-Cre infection, luciferase reporter, 44 h; Potency, µM (doses to about 41.8 µM), most hits filed as inhibitors; 3.4% of 340,000 active; active = well fitted inhibition curve with a large enough effect; inconclusive = small, poorly fitted or top-dose-only effect, or another doubt; inactive = no such curve, though single readings can be large or run the other way
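1,000 cells/well; 4 h culture; + compound; + HCVcc-Cre (~0.5 moi); 44 h; luciferase substrate, RT 15 min; read 15 sec.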
VACV mCherry inh: qHTS for Stage-Specific Inhibitors of Vaccinia Orthopoxvirus: mCherry Reporter Primary qHTS; Vaccinia virus mCherry reporter infection, fluorescence; Potency, µM (highest dose often 36.5 µM), actives largely listed as inhibitors; 0.63% of 310,000 active; AID 720579, 2013; calls by dose curve; tested in A549 cells; also: nearly all actives have a fitted effect of over 35% in size
FMDV antiviral: High Throughput Screening for Foot and Mouth Disease Virus Antivirals | Potency, µM (top dose mostly 57.9 µM), usual class: inhibitors | FMDV antiviral cell-based qHTS | AID 1159524, 2015 | 1.2% of 410,000 active; calls by dose curve; tested in HEK293T cells; also: read-out not given here; nearly all actives have a fitted effect of over 45% in size
Each line names hits and unclear results; the compound was inactive in the other large screens. Hits are enriched below; roughly 7.3% of the tested compounds scored in any of these assays.

CC(/C=C1\SC(=S)N(CCCC(=O)Nc2ccc(C(=O)O)cc2)C1=O)=C\c1ccccc1	none
c1ccc(CNCCCNCCCCNCCCNCc2ccccc2)cc1	Vaccinia Venus 13µM, HCMV antiviral -97, HCV inhibitor inconclusive, VACV mCherry inh 13µM
COc1cc(/C(C)=N/NC(=O)Cc2c(C)[nH][nH]c2=O)ccc1O	HCMV antiviral -67
COc1ccccc1NC(=O)N1CCN(c2cccc(C(F)(F)F)c2)CC1	HCV inhibitor 11µM, FMDV antiviral inconclusive (no result: Vaccinia Venus, VACV mCherry inh)
CC(/C=C1\SC(=O)N(CCCC(=O)O)C1=O)=C\c1ccccc1	HCMV antiviral -89, FMDV antiviral 0.89µM
CCOc1ccc(C(C)(C)COCc2cccc(Oc3ccccc3)c2)cc1	none (no result: Vaccinia Venus, HCV inhibitor, VACV mCherry inh, FMDV antiviral)
Cc1ccn2c(NC(=O)C(C)(C)Oc3ccc(Cl)cc3)c(-c3cccs3)nc2c1	HCMV antiviral -60, HCV inhibitor inconclusive
COc1ccc(CCNc2ncnc3c2c(-c2ccccc2)cn3-c2ccc(F)cc2)cc1OC	FMDV antiviral inconclusive (no result: HCV inhibitor)
CCOC(=O)n1cc(-c2cnc(CNC(=O)C(C)(c3ccccc3)c3ccccc3)o2)c2ccccc21	HCV inhibitor inconclusive, VACV mCherry inh inconclusive
COc1ccc(Cl)cc1NC(=S)NCCC(c1ccccc1)c1ccccc1	HCV inhibitor inconclusive
Cn1c(/C=N/c2nc3ccccc3[nH]2)nc2ccccc21	HCMV antiviral -104
CC(C)OC(=O)C1OC1(C)c1ccccc1 (centres undefined)	none
C/C(=N/NC(=O)Cc1c(C)[nH][nH]c1=O)c1ccc(O)cc1	none
CCOC(=O)c1ccc(NC(=O)Nc2nc3ccccc3s2)cc1	none (no result: HCV inhibitor)
COCc1c(C(=O)N2CCN(C)CC2)cnn1-c1ncc2c(n1)-c1ccccc1CCC2	none (no result: HCMV antiviral, HCV inhibitor)
CC1(C)CC(=O)C=C(C#CC2(O)CCCCC2)C1	FMDV antiviral inconclusive (no result: HCV inhibitor)
CCOc1ccc(Cc2c(C)[nH]c3ccc(C(=O)O)cc3c2=S)cc1	HCMV antiviral -79
COc1ccc(OC)c(Nc2nc(-c3sc(NC(=O)CC(C)C)nc3C)cs2)c1	Vaccinia Venus inconclusive, HCMV antiviral inconclusive, HCV inhibitor 2.8µM, VACV mCherry inh inconclusive
Cc1cc2ccccc2c[n+]1C1CCCCC1	none (no result: HCMV antiviral, HCV inhibitor, FMDV antiviral)
Cc1nc(NC(=O)c2ccccc2)sc1-c1csc(NCCc2ccccc2)n1	HCMV antiviral inconclusive, HCV inhibitor 10µM (no result: Vaccinia Venus, VACV mCherry inh)
Cc1cc(C)c(C(=O)OCC(=O)Nc2cccc(S(=O)(=O)N3CCCCC3)c2)c(C)c1	Vaccinia Venus inconclusive, HCV inhibitor inconclusive, VACV mCherry inh inconclusive
C=CCn1c(SCC(=O)/C(C#N)=C(\C)N)nc2sc(CC)cc2c1=O	HCV inhibitor inconclusive, FMDV antiviral 22µM
CC(C)(C)c1ccc(OCCCNCc2ccccc2)cc1	Vaccinia Venus inconclusive, HCV inhibitor 11µM
CCCCS(=O)(=O)c1nc(-c2ccc(Br)cc2)cc(-c2ccccc2)c1C#N	HCMV antiviral inconclusive, FMDV antiviral inconclusive (no result: HCV inhibitor)
CCOC(=O)c1ccc(NC(=O)c2nccnc2C(=O)O)cc1	HCMV antiviral -75
Cc1cc(C)cc(NC(=O)C2CCCN2S(=O)(=O)c2cccc3nsnc23)c1 (centres undefined)	none (no result: HCV inhibitor)
CCOC(=O)c1ccc(NC(=O)Cn2nc(SC)c(S(=O)(=O)c3ccc(Cl)cc3)c2N)cc1	Vaccinia Venus inconclusive, HCMV antiviral -104, VACV mCherry inh inconclusive, FMDV antiviral inconclusive (no result: HCV inhibitor)
COc1ccccc1NC(=O)CC(=O)Nc1ccccc1OC	none
CC12CCC(=O)C=C1CCC1C2CCC2(C)C(O)(C(=O)CO)CCC12O (centres undefined)	HCMV antiviral -65
CCC(CO)Nc1nc2ccc(Cl)cc2c2ccccc12 (centres undefined)	Vaccinia Venus inconclusive, HCMV antiviral inconclusive, HCV inhibitor 4µM, VACV mCherry inh inconclusive
COc1ccccc1NC(=S)NCCC(c1ccccc1)c1ccccc1	HCMV antiviral inconclusive, HCV inhibitor 10µM
C=CCn1c(SCC(=O)O)nc2sc(CC)cc2c1=O	none
CC(=C\c1ccccc1)/C=C1/SC(=S)N(CCCC(=O)O)C1=O	HCMV antiviral -82, FMDV antiviral inconclusive
COc1ccc(-c2c(C#Cc3ccsc3)c3cc(-c4ccc5c(c4)OCCO5)ccc3n2C)cc1	none
COc1ccc(C=NCCc2ccc(OC)c(OC)c2)cc1OC	none (no result: HCV inhibitor)
COC(=O)c1ccc(C2NC(=S)N(c3ccccc3)C(C)=C2C(=O)Nc2ccccc2OC)cc1 (centres undefined)	HCV inhibitor inconclusive (no result: Vaccinia Venus, VACV mCherry inh)
Cc1ccccc1NC1=CC(=O)CC(C)(C)C1	none (no result: Vaccinia Venus, VACV mCherry inh)
CCOC(=O)c1ccc(NC(=O)Nc2nncs2)cc1	Vaccinia Venus inconclusive, HCMV antiviral -75, VACV mCherry inh inconclusive, FMDV antiviral inconclusive (no result: HCV inhibitor)
Cc1ccc(-c2nc(N=Nc3ccc(O)cc3)n[nH]2)cc1	Vaccinia Venus inconclusive, HCMV antiviral -100, VACV mCherry inh inconclusive
CCOC(=O)c1c(C)[nH]c(CCC(=O)NCc2ccccc2Cl)c1C	none (no result: HCV inhibitor)
N#Cc1ccccc1NC(=O)CN(Cc1ccccc1)Cc1ccccc1	HCV inhibitor inconclusive
O=C(NCCCl)Nc1ccccc1OCCOc1ccccc1NC(=O)NCCCl	Vaccinia Venus inconclusive, HCV inhibitor inconclusive, VACV mCherry inh 14µM
CN(CCc1ccccc1)C(C(=O)Nc1ccc2c(c1)OCCO2)C1CC1 (centres undefined)	none (no result: HCV inhibitor)
Cc1nc(NC(=O)c2ccccc2)sc1-c1csc(NCc2ccccc2)n1	HCMV antiviral inconclusive, HCV inhibitor inconclusive, VACV mCherry inh inconclusive
O=C(CN(Cc1cccs1)C(=O)CSc1nnc(COc2ccccc2)o1)NC1CCCCC1	FMDV antiviral 40µM (no result: VACV mCherry inh)
CCOc1ccc(NC(=O)C(C)NC(=O)c2ccccc2Cl)cc1S(=O)(=O)N1CCCC1 (centres undefined)	none (no result: Vaccinia Venus, VACV mCherry inh)
COc1cc(NC(=O)Cn2c([N+](=O)[O-])cnc2C)c(OC)cc1Cl	none (no result: Vaccinia Venus, VACV mCherry inh)
COC(=O)c1c(NC(=O)c2ccccc2)sc(Cc2ccccc2)c1C	HCMV antiviral -62 (no result: Vaccinia Venus, VACV mCherry inh)
COc1ccccc1CC(=O)N1CCN(c2cccc(C(F)(F)F)c2)CC1	HCMV antiviral -70, HCV inhibitor inconclusive, VACV mCherry inh inconclusive (no result: FMDV antiviral)
CCCCC(=O)Nc1nc(C)c(-c2csc(Nc3cc(OC)ccc3OC)n2)s1	Vaccinia Venus inconclusive, HCV inhibitor 10µM, VACV mCherry inh 1.1µM
COc1ccccc1NC(=O)C1=C(C)N(c2ccccc2)C(=S)NC1c1cccc(C(F)(F)F)c1 (centres undefined)	HCMV antiviral -96, HCV inhibitor inconclusive (no result: Vaccinia Venus, VACV mCherry inh)
